Screening data (PubChem BioAssay)
Only some compounds are listed: those with a hit (about 19% of all), similar ones and a draw of the others.
HT1080NT lethal = kills 2HG-producing HT-1080-NT fibrosarcoma cells. AID 686970. 360,000 tested, 1.6% active. Potency, µM (top dose mostly 46.1 µM), most hits filed as cytotoxic. HT-1080-NT fibrosarcoma viability, CellTiter-Glo ATP luminescence, 48 h;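 also: NT is the 2HG producing partner of a matched IDH1 knockdown line; nearly all actives have a fitted effect of over 55% in size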
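HT-1080-NT; 750 cells/well; 5% FBS RPMI; 48 h compound, 37 degrees C; CellTiter-Glo luminescence; curve fitting and curve-class assignment.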
TDP1 cell noCPT = qHTS for Inhibitors of human tyrosyl-DNA phosphodiesterase 1 (TDP1): qHTS in cells in absence of CPT; Potency, µM (highest dose often 46.2 µM), most hits filed as inhibitors; 420,000 tested, 15% active; DT40 Tdp1-/- hTDP1 cells, no CPT, ATP luminescence, 48 h; also: nearly all actives have a fitted effect of over 55% in size
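Luminescent ATP content (CellTiter-Glo) served as the growth readout. Knockout chicken DT40 cells expressing human TDP1 were exposed to compounds without camptothecin for a minimum 48 hr at 37 °C.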
TDP1 cell CPT = DT40-hTDP1 cell growth loss with CPT; chicken DT40 Tdp1-/-;hTDP1 cells + 20 nM CPT, ATP luminescence, 48 h; Potency, µM (titrated, usually from 46.2 µM), most hits filed as inhibitors; 420,000 tested, 12% active; also: nearly all actives have a fitted effect of over 55% in size
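Cell growth measured by CellTiter-Glo luminescence after a minimum 48 h, 37 C compound exposure with 20 nM CPT in Tdp1-knockout DT40 cells stably expressing hTDP1, seeded 400/well; qHTS titration format.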
IL-1B inflam inh = inhibitors of inflammasome signaling (IL-1 beta secretion). THP-1 LPS/ATP IL-1B secretion, AlphaLISA, 16 h; active compounds read low. activity change, % at 57.5 µM. 360,000 tested, 4.7% active. AID 743279; in the data active = activity change below about -50%; inconclusive = mostly about -30% to -49%
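Secreted IL-1B measured by AlphaLISA bead assay after 16 h compound exposure of THP-1 cells; compounds (final up to 57.5 uM) added 1 h before LPS (250 ng/mL) and ATP (1.25 mM) stimulation; lower signal means less secretion.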
HT1080 IDH1KD tx = HT-1080 IDH1 knockdown cell toxicity (counter line); HT-1080 IDH1 knockdown viability, ATP luminescence, 48 h; Potency, µM (top dose mostly 46.1 µM), most hits filed as cytotoxic; 360,000 tested, 2% active; AID 686971
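Cytotoxicity counter-line: IDH1KD HT-1080, 48 h, CellTiter-Glo. Curves classed by r2, magnitude and activity.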
Large screens that a line does not name were inactive. Unless noted, calls follow the shape of the dose curve; as a rule, active = well fitted curve in the direction sought with a large enough effect; inconclusive = small, poorly fitted or top-dose-only effect, or another doubt; inactive = no such curve, though single readings can be large; an effect the other way counts as inactive or inconclusive.

Cc1ccc2nc(-c3ccccn3)c(NC3CCCC3)n2c1	HT1080NT lethal inconclusive, TDP1 cell noCPT 0.33µM, TDP1 cell CPT 1.3µM, HT1080 IDH1KD tx inconclusive
Cc1cccc(C)c1NC(=O)c1ccc(-c2cc(F)ccc2F)o1	HT1080NT lethal inconclusive, TDP1 cell noCPT 16µM, TDP1 cell CPT 18µM, HT1080 IDH1KD tx inconclusive
CCc1c(C)nc2ncnn2c1N1CCC(C(=O)NCc2cccs2)CC1	TDP1 cell noCPT inconclusive, TDP1 cell CPT 23µM
CC(C)N(Cc1nc(-c2ccccc2)no1)C(=O)Cc1ccccc1	TDP1 cell noCPT inconclusive
CCOC(=O)C1Nc2ccccc2C2c3ccccc3CC12 (stereo not drawn)	TDP1 cell noCPT 2.6µM, TDP1 cell CPT 21µM
CCOC(=O)c1ccc(-c2c(C(=O)OCC)oc3cc(O)c(CC)cc3c2=O)o1	TDP1 cell noCPT 12µM, TDP1 cell CPT 15µM
Cc1ccc(C)c(Cc2c(C)nc(C)[nH]c2=O)c1	none
FC(F)(F)c1ccccc1-c1ccc2ncnc(NCc3cccnc3)c2c1	TDP1 cell noCPT 7.3µM, TDP1 cell CPT 2.1µM (no result: HT1080NT lethal, IL-1B inflam inh, HT1080 IDH1KD tx)
COCCN(C(=O)COC(=O)CSc1ccc(Cl)cc1)c1c(N)n(CC(C)C)c(=O)[nH]c1=O	none
C#CCNC(=O)C[C@@H]1C[C@@]2(C(=O)OC)CC(C)(C)CC=C2N(CCc2ccc(OC)c(OC)c2)C1=O	TDP1 cell CPT inconclusive
COC(=O)C1=CN(Cc2ccc(OC)c(OC)c2)C=C(C(=O)OC)C1c1ccccc1F	TDP1 cell noCPT inconclusive, TDP1 cell CPT inconclusive
COc1ncnc2c1ncn2CCCNCC(C)c1ccccc1 (stereo not drawn)	none
Cc1ccc(CNC(=O)CCCN2C(=O)CCn3nc(-c4cn(C)c5ccccc45)cc32)cc1	none (no result: HT1080NT lethal, IL-1B inflam inh, HT1080 IDH1KD tx)
COc1ccc(C2=NOC(Cn3nc(-c4ccccc4)cc3C(=O)NCc3cccc(C(F)(F)F)c3)C2)cc1 (stereo not drawn)	TDP1 cell CPT inconclusive
O=C(C1CCCN(S(=O)(=O)c2ccc(F)cc2)C1)N(Cc1cccs1)C1CC1 (stereo not drawn)	TDP1 cell noCPT 18.4µM, TDP1 cell CPT 13µM
COc1ccc2nc(SCC(=O)N3CCCCC3)c(C#N)cc2c1	TDP1 cell noCPT inconclusive
CN1C(=O)[C@H]2[C@@H](c3ccc(C(F)(F)F)cc3)N[C@]3(CCCN(Cc4ccc(Br)cc4)C3=O)[C@H]2C1=O	TDP1 cell noCPT 16.4µM, TDP1 cell CPT 14.6µM
COc1cc2[nH]c(=O)n(CCCCCC(=O)N3CCN(c4ccccc4)CC3)c(=O)c2cc1OC	TDP1 cell noCPT 16µM, TDP1 cell CPT 21µM
Cc1c(/C=N/NC(=O)c2ccc(Br)o2)cnn1C	none
O=C(NC1CCCC1)C1CCCN(S(=O)(=O)c2ccc(F)cc2)C1 (stereo not drawn)	TDP1 cell noCPT inconclusive
O=C(Nc1nccs1)c1ccc2sc([C@H]3C[C@H](O)[C@@H](CO)O3)nc2c1	TDP1 cell noCPT inconclusive
COC(=O)C1=CN(c2cccc(C(F)(F)F)c2)C=C(C(=O)OC)C1c1ccc(O)c(OC)c1	HT1080NT lethal inconclusive, TDP1 cell noCPT inconclusive, TDP1 cell CPT inconclusive, IL-1B inflam inh -51, HT1080 IDH1KD tx inconclusive
CN(C)c1ccc(/C=N/NC(=O)c2ccccc2Cl)cc1	HT1080NT lethal 12µM, TDP1 cell noCPT 7.3µM, TDP1 cell CPT 5.8µM, IL-1B inflam inh inconclusive, HT1080 IDH1KD tx 8.2µM
Cc1ccc2nc(NC(=O)c3ccc(NS(=O)(=O)c4cccs4)cc3)sc2c1	none
c1ccc2c(Nc3ccc4c(c3)OCCO4)c3c(nc2c1)CCCC3	HT1080NT lethal 16µM, TDP1 cell noCPT 16µM, TDP1 cell CPT 4.6µM, IL-1B inflam inh -134, HT1080 IDH1KD tx inconclusive
Cc1ccc(NC(=O)C2(C)CCN2C(=O)C2CCCCC2)cc1C (stereo not drawn)	TDP1 cell noCPT 18µM, TDP1 cell CPT inconclusive
CCOc1ccc(N2CC(C(=O)Nc3cccc(S(=O)(=O)N4CCCC4)c3)CC2=O)cc1 (stereo not drawn)	none
CCN1C(=O)/C(=C/C=C2/Sc3ccc4ccccc4c3N2CCO)SC1=S	TDP1 cell noCPT inconclusive, TDP1 cell CPT inconclusive
Cc1ccc2nc3c(c(C(=O)O)c2c1)CCC3	none
COC(=O)C1=CN(c2ccc(OC)cc2)C=C(C(=O)OC)C1c1cccc(F)c1	none
O=C(NCc1ccco1)C1CC(c2cccc([N+](=O)[O-])c2)=NO1 (stereo not drawn)	TDP1 cell noCPT inconclusive, TDP1 cell CPT inconclusive, HT1080 IDH1KD tx inconclusive
COc1ccc(NS(=O)(=O)c2ccc3nc(COc4cccc5ccccc45)[nH]c3c2)cc1	TDP1 cell noCPT 20.6µM, TDP1 cell CPT 16.4µM, HT1080 IDH1KD tx inconclusive
CCc1c(C)nc2ncnn2c1N1CCCC(C(=O)NCc2cccs2)C1 (stereo not drawn)	TDP1 cell noCPT 13µM, TDP1 cell CPT inconclusive
COC(=O)[C@@]1(Cc2ccc(F)cc2)[C@H]2c3cc(C(=O)N(C)C)n(Cc4ccc(OC)c(OC)c4)c3C[C@H]2CN1C(=O)c1ccccc1	TDP1 cell noCPT inconclusive, TDP1 cell CPT inconclusive
CC(=O)SCC(CC(=O)c1ccc(C)cc1)C(=O)O (stereo not drawn)	none (no result: HT1080NT lethal, IL-1B inflam inh, HT1080 IDH1KD tx)
CC1=C(C(=O)N2CCOCC2)C(c2cc(C)ccc2C)NC(=S)N1 (stereo not drawn)	none
CC(=O)c1ccc(N2CCN(C(=O)C3CCCN(c4ncnc5c4nc4n5CCCCC4)C3)CC2)cc1 (stereo not drawn)	TDP1 cell noCPT 15µM, TDP1 cell CPT 15µM
COc1ccccc1C(=O)NNC(=O)Cc1ccccc1	none
C=CCn1c(SCc2nc3cc(C(=O)OC)ccc3c(=O)[nH]2)nc2sc(CC)cc2c1=O	TDP1 cell noCPT 18µM, TDP1 cell CPT inconclusive
Cn1cc(CN2CCC(CO)CC2)c(-c2ccc(Oc3ccccc3)cc2)n1	TDP1 cell noCPT inconclusive, TDP1 cell CPT inconclusive, HT1080 IDH1KD tx inconclusive
c1ccc2c(c1)CC(N1CCCCC1)c1ccccc1S2 (stereo not drawn)	TDP1 cell noCPT inconclusive, TDP1 cell CPT inconclusive
O=C(CSc1ncnc2c1cnn2-c1ccccc1)NCC1CCCO1 (stereo not drawn)	TDP1 cell noCPT inconclusive, TDP1 cell CPT inconclusive
Cc1ccc(S(=O)(=O)c2cnc(SCC(=O)Nc3cc(C)cc(C)c3)nc2N)cc1	TDP1 cell noCPT 16µM, TDP1 cell CPT inconclusive (no result: HT1080NT lethal, IL-1B inflam inh, HT1080 IDH1KD tx)
CC(=O)N1CCN(CCS(=O)(=O)c2cc(Cl)ccc2Cl)CC1	TDP1 cell noCPT inconclusive, TDP1 cell CPT inconclusive, IL-1B inflam inh -65
Nc1ccc2c(c1)C(=O)c1ccccc1-2	none
COCCn1c(SCC(=O)c2ccccc2)nc2c(c1=O)SC(C)C2 (stereo not drawn)	TDP1 cell noCPT inconclusive, TDP1 cell CPT 23µM
COCCCn1cc(CN2CC(N3CCN(C4CCN(C)CC4)CC3)CS2(=O)=O)nn1 (stereo not drawn)	none
CCOc1ccc(S(=O)(=O)Nc2ccc(C(=O)NN)cc2)cc1	TDP1 cell CPT inconclusive
